# Measured values as given in PubChem BioAssay AID1851 (National Center for Advancing Translational Sciences (NCATS), 2009).
# Several values for one entry are separate records, joined by “and”; a condition that tells them apart may be missing. Equal entries are not always repeated. Out of some 16,000 compounds screened, about 5,700 (36%) were called active. Not shown: some 24% with an inconclusive outcome. This is one part of the list. A number with no mark means an inactive call. Calls follow the shape of the dose curve; as a rule, active = well fitted curve in the direction sought with a large enough effect; inconclusive = small, poorly fitted or top-dose-only effect, or effect the other way; inactive = no such curve, though single readings can be large or run the other way.
# Biological target: Cytochrome P450 1A2 (Homo sapiens) (UniProt P05177)
# Assay: Cytochrome panel assay with activity outcomes
# Conditions: recombinant CYP, pro-luciferin dealkylation, luminescence, p450-cyp1a2; series mostly up to 57.1 µM; activity, negative = inhibition: at the top concentration
# % is scaled to controls: 0 for no effect and ±100 for the full control effect.
# Chain of Cytochrome P450 1A2 (Homo sapiens) (P05177 whole entry, looked up): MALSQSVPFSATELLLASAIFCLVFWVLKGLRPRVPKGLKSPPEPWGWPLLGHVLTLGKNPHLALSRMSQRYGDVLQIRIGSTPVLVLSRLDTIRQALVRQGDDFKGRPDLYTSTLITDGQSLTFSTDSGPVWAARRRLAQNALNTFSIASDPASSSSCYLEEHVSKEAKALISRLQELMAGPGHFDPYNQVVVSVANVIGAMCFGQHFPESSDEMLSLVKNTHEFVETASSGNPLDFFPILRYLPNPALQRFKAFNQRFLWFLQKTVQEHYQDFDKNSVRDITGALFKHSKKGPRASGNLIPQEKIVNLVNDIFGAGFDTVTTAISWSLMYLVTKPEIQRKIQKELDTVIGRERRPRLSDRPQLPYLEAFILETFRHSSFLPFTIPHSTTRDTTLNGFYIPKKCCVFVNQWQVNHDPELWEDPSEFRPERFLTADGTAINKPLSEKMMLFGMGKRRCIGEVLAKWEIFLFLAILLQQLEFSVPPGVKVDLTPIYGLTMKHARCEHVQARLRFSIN
SMILES,AC50,"activity, negative = inhibition"
COc1ccc(NC(=O)N2CCCC3(CCN(C(=O)c4cc(C(F)(F)F)cc(C(F)(F)F)c4)CC3)C2)cc1,,-13.1%
O=C(Nc1cccc(F)c1)N1CCC2(CC1)CCN(C(=O)c1cnccn1)CC2,,4.45%
CCCCC(=O)OCc1cn(-c2ccc(Cl)cc2)nn1,0.447 µM (active),
Cc1cc(NC(=O)C2C3C(=O)N(Cc4ccc(Cl)cc4)C(C(=O)NC(C)(C)C)C34C=CC2(C)O4)no1 (stereo not given),,2.8%
CN1CCN(C(=O)C(C(=O)c2ccc(F)cc2)n2ccccc2=O)CC1 (stereo not given),,-0.425%
O=C(O)/C=C\C(=O)N1Cc2cc3ccccc3nc2C1,,-16.3% [at 11.4 µM]
O=C(O)[C@@H]1C[C@@H](C(=O)O)N1,31.6 µM (active),
CC1=C(CC(=O)O)c2cc(F)ccc2/C1=C\c1ccc(S(C)=O)cc1 (stereo not given),3.98 µM (active) and 12.6 µM (active),
COc1ccc(COc2ccsc2C(=O)Nc2ccc(Cl)c(Cl)c2)cc1,3.16 µM (active),
COc1cc(/C=C(/C#N)c2nc3ccccc3[nH]2)ccc1OCC(=O)Nc1ccccc1C,,2.56%
CCN1C(=O)[C@H]2[C@H]3[C@H](O)[C@H](O)C/C(=N/NC(=O)OCc4ccccc4)[C@H]3CC[C@@H]2C1=O,,-7.29% [at 11.4 µM]
CCNc1ncc2nc(-c3ccc(F)cc3)c(=O)n(C[C@H]3CCCO3)c2n1,1.26 µM (active),
O=C(O)c1c2ccccc2cc2ccccc12,0.2 µM (active),
Nc1nc(Br)c2c(F)cccc2c1-c1ccc(Cl)cc1,3.55 µM (active),
COc1ccccc1NC(=O)Cn1cncc1-c1ccc([N+](=O)[O-])cc1,,-23.8%
Cc1ccc(C)c(NC(=O)Cn2c([N+](=O)[O-])cnc2C)c1,,-3.91%
CN(Cc1ccco1)C(=O)C1CCC(=O)N1Cc1ccc(F)cc1 (stereo not given),,17.4%
O=C(Cc1ccc(Cl)c(Cl)c1)OCCN1CCCC1,12.6 µM (active),
Cc1nc(NC(=O)c2ccccc2)sc1-c1csc(Nc2ccc(Cl)cc2Cl)n1,,-19.1%
CCC1OC23CCCCC2C(C#N)(C(=N)O3)C1(C#N)C#N (stereo not given),,15.5%
COc1ccc(Nc2nc(N)nc(CSc3n[nH]c(-c4ccccc4)n3)n2)cc1,15.8 µM (active),
Cc1ccc(Nc2c([N+](=O)[O-])ccc3c2=NC2(CCCCC2)N=3)cc1,15.8 µM (active),
CCN1CCN(c2nc3c(c(=O)[nH]c(=O)n3C)n2CCCSc2ncccn2)CC1,,4.05%
Cc1c(Cl)cccc1NC(=O)CC1NCCNC1=O (stereo not given),,0.636%
Cc1cc2[nH]c(=O)c3ccccc3n2n1,1.26 µM (active),

SMILES,AC50,"activity, negative = inhibition"
Cc1cc(C)c(C#N)c(OCC(=O)c2ccc(Br)cc2)n1,1.26 µM (active),
CCCC(=O)Nc1ccc(C(=O)NNC(=S)NC(=O)c2cccs2)cc1,,3.27%
Clc1ccccc1-c1nccc(NCc2ccccc2)n1,3.16 µM (active),
Cc1ccc2ncc([N+](=O)[O-])n2c1,6.31 µM (active),
CCOC(=O)c1[nH]c2ccc(Cl)cc2c1-c1ccccc1,0.398 µM (active),
O=C(N/N=C\c1ccc(Sc2ccccn2)o1)c1cccc(Br)c1,15.8 µM (active),
CCCc1c(-c2ccc(O)cc2)nn(-c2ccc(O)cc2)c1-c1ccc(O)cc1,20 µM (active),
Cn1c(=O)[nH]c(=O)c2c1nc(CN(Cc1ccccc1)Cc1ccccc1)n2CCN1CCOCC1,,2.25%
COc1ccc(NC(=O)N2CCCC3(CCN(C(=O)c4c(C)noc4C)CC3)C2)cc1,,12.3%
COc1cccc(N2CCN(C(=S)Nc3cccc(C)c3)CC2)c1,,-14.1%
COc1ccc2[nH]cc(CCNc3ncnc4ccc(-c5ccoc5)cc34)c2c1,0.316 µM (active),
N#CC(=C(/N)Sc1ccccc1N)/C(C#N)=C(/N)Sc1ccccc1N,12.6 µM (active),
CN(C(=O)Cn1nnc(-c2cccc(C(F)(F)F)c2)n1)C1CCCCC1,,-15.3%
CN(C)c1ccc(-c2cc(Nc3ccc(F)cc3)ncn2)cc1,0.398 µM (active),
CN(C)/C=C/C(=O)c1ccc(F)cc1,11.2 µM (active),
CC(C)(C)N1C(=O)[C@H]2[C@H]3[C@H](O)[C@H](O)C/C(=N/NC(=O)OCc4ccccc4)[C@@H]3CC[C@@H]2C1=O,,-5.49% [at 11.4 µM]
FC(F)(F)c1ccccc1-c1cc(NCc2ccccc2)ncn1,12.6 µM (active),
CO[C@H]1COC(=O)[C@H](C)NC(=O)C/C=C\[C@@H](C)[C@H](OC)COC(=O)[C@@H](OCc2ccccc2)/C=C\[C@@H]1C,,-11.8% [at 11.4 µM]
CN1CCC2(CC1)CCN(S(=O)(=O)c1ccccc1)CC2,,-11%
COC(=O)c1ccc(NC(=O)c2cc3sccc3n2C)cc1,8.91 µM (active),
Cc1cc(Cl)ccc1OC(C)C(=O)Nc1ccc(S(=O)(=O)Nc2cnc3ccccc3n2)cc1 (stereo not given),,-13.5%
Cc1cc(C(=O)Nc2c(C)n(C)n(-c3ccccc3)c2=O)c2ccccc2n1,,-5.52%
O=C1[C@H]2O[C@@H]2[C@@H](O)[C@H]2[C@H]1CCn1c(=O)n(Cc3cc4c(cc3Cl)OCO4)c(=O)n12,,-4.53% [at 11.4 µM]
O=C(Nc1cccc2ncccc12)c1ccc(-c2ccc(Br)cc2)o1,0.501 µM (active),
C/C(=N\NC(=O)c1ccc(Cl)cc1)c1ccc(Br)s1,1.26 µM (active),

SMILES,AC50,"activity, negative = inhibition"
CCOC(=O)CCCc1c[nH]c2ccccc12,2.51 µM (active),
COc1ccc(-c2ccc(C(=S)N3CCN(C(C)=O)CC3)o2)cc1,2.24 µM (active),
NC(N)=Nc1ccc(Cl)cc1,,-11.8%
CC(C)N(Cc1ccccc1)S(=O)(=O)c1n[nH]c(C(C)(C)C)n1,,2.16% [at 11.4 µM]
CCCCCC(=O)N1CC2(CC(c3cccc(NC(=O)c4ccccc4)c3)=NO2)C[C@@H]1C(N)=O (stereo not given in full),,-22.2%
Cc1noc(C)c1-c1nc(N2CCN(C)CC2)c2ccccc2n1,0.316 µM (active),
Cc1nc2cnc(Oc3ccccc3)nc2n(C)c1=O,12.6 µM (active),
C[C@@H](Cc1ccccc1)Nc1ncnc2c1ncn2[C@@H]1O[C@@H](CO)[C@H](O)[C@@H]1O,,1.16%
COCCn1c(=O)cnc2cnc(Nc3cccc(OC)c3)nc21,0.794 µM (active),
CCOc1ccccc1NC(=O)CN1CCC(NC(=O)c2ccccc2)CC1,,-24.7%
O=c1cnc2cnc(Oc3cccc(Cl)c3)nc2n1C[C@H]1CCCO1,5.01 µM (active),
O=C(Cn1c(SCC(=O)N2CCc3ccccc3C2)nc2ccccc21)NC1CCCC1,,-25.7%
CC(=O)Nc1ccc(S(=O)(=O)NCC2CCC(C(=O)N3CCN(c4ccccn4)CC3)CC2)cc1 (stereo not given),,-14.1%
Cc1ccc(CNC(=O)C2CC(c3ccccc3[N+](=O)[O-])=NO2)cc1 (stereo not given),5.01 µM (active),
CS(=O)c1ccc(-c2nc(-c3ccc(F)cc3)c(-c3ccncc3)[nH]2)cc1 (stereo not given),0.631 µM (active),
CC(=O)/C=C/c1ccc2ccccc2n1,2.51 µM (active),
CC1(C)CC2(CC(c3cccs3)c3cc(Cl)c(O)cc3O2)NC(=S)N1 (stereo not given),,-22.7%
CCC(=O)NC(NC(=O)CC)C(Cl)Cl,,-1.98%
COc1cccc(C=NC=Nc2cccc(OC)c2)c1,1 µM (active),
COc1cc(-c2ccc(N=Nc3ccc4c(S(=O)(=O)O)cc(S(=O)(=O)O)c(N)c4c3O)c(OC)c2)ccc1N=Nc1ccc2c(S(=O)(=O)O)cc(S(=O)(=O)O)c(N)c2c1O,12.6 µM (active),
CN(C)c1ncc2ncc(=O)n(CCC#N)c2n1,12.6 µM (active),
COC(=O)c1ccc(NC(=O)N2CCC(O)(c3cccnc3)CC2)cc1,,-13.5%
COc1cccc([C@H]2Oc3ccc(OC)cc3/C(=N\O[C@@H]3O[C@H](COC(C)=O)[C@H](OC(C)=O)[C@H](OC(C)=O)[C@H]3OC(C)=O)[C@@H]2O)c1,,2.78% [at 11.4 µM]
O=C(O)C[C@H](Cc1ccccc1Cl)C(=O)O,,-17.6% [at 11.4 µM]
Cc1noc(C)c1COc1ccc(C(=O)NCC2CCCO2)cc1 (stereo not given),,-17.4%

SMILES,AC50,"activity, negative = inhibition"
CC(C)=CCC/C(C)=C/CO/N=C1/[C@H]2O[C@@H]2[C@@H](O)[C@H]2[C@H]1CCn1c(=O)n(-c3ccccc3)c(=O)n12,,3.05% [at 11.4 µM]
C=CC(=O)NC(C)(C)Cc1ccccc1,,-14.6%
N#CCCn1c(=O)c(-c2ccccc2)nc2cnc(Oc3cccc(Cl)c3)nc21,2.51 µM (active),
CC1=CC2=NC(=O)CC(C)(C(=O)N(CC(=O)NC(C)(C)C)Cc3cccs3)N2C=C1 (stereo not given),,11.6%
Clc1ccccc1-c1nc(-c2ccccc2)n[nH]1,1 µM (active),
CC(C)=CCC/C(C)=C/CO/N=C1/C[C@@H](O)[C@@H](O)[C@@H]2[C@H]3C(=O)N(c4ccc(F)cc4F)C(=O)[C@@H]3CC[C@H]12,,-0.361% [at 11.4 µM]
NS(=O)(=O)c1cc2c(cc1Cl)=NC(CCC(=O)O)=NS=2(=O)O,,4.98% [at 11.4 µM]
COc1ccc(-c2cc(-c3c(O)c(OC)c4occc4c3OC)[nH]n2)cc1OC,6.31 µM (active),
C#CCCCCCCCCCCCCCCCC(=O)O,6.31 µM (active),
COc1ccc(C(=O)N2CCC3(CCCN(Cc4ccccc4OC)C3)CC2)cc1,,-16.7%
O=c1cnc2cnc(Oc3cccc(Cl)c3)nc2n1Cc1ccc(F)cc1,15.8 µM (active),
CS(=O)(=O)N1CCN(c2ccc(C(=O)NC3C4CC5CC(C4)CC3C5)cc2[N+](=O)[O-])CC1 (stereo not given),,16.8%
O=C1CCCC=C1[C@@H](O)COCc1ccccc1,,-6.11% [at 11.4 µM]
CCn1c(C)nc2c1C(=O)c1ccccc1C2=O,0.447 µM (active),
Cc1ccc(Sc2c([N+](=O)[O-])ncn2C)cc1,,-2.64%
CC(=O)Nc1ccc(-c2cc(-c3ccc(NC(C)=O)cc3)nc(-c3ccccc3)n2)cc1,,2.96%
Cc1cnc(CNc2ncncc2-c2ccccc2C(F)(F)F)cn1,,-14.1%
Cc1ccccc1S(=O)(=O)c1c(C)cc(-c2ccccc2)[nH]c1=O,,-7.42%
COc1ccc(CN[C@H](C)C(=O)O)cc1,,-2.04% [at 11.4 µM]
COc1cccc(-c2cc(NCc3ccc(OC)cc3OC)ncn2)c1,2 µM (active),
Nc1cc(-c2ccncc2)c[nH]c1=O,15.8 µM (active),
O=[N+]([O-])c1cccc(/C=N/Nc2cc(Cl)nc(-c3ccccc3)n2)c1,1.26 µM (active),
CCn1c(=O)c2c(O)cc(=O)oc2c2ccccc21,11.2 µM (active),
O=C(Cc1ccccc1)Nc1nc(=O)c2ccccc2s1,2.24 µM (active),
CC1=NN(c2ccccc2)C(=O)C1,12.6 µM (active),
